Compound activity deposited in PubChem BioAssay by several laboratories.
A selection: hits, their analogues and other compounds. The true share with any hit is near 1.1%.
L929 necroptosis: L929 zVAD cell death inhibition; L929 zVAD necroptosis rescue, ATP luminescence, 24 h; with zVAD 60 µM; viability rescue, % at 10 µM; hit rate 0.38% among 220,000; AID 1377;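 active = activation, scaled between plate controls, above about 75%, limit read from the data; inactive = activation under that limit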;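 note: 0% = zVAD with DMSO and 100% = DMSO alone without zVAD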
HIF act: HIF pathway transcriptional activation; U2OS HRE-luciferase reporter, luminescence; normalized: DMSO 0%, desferrioxamine 100%; activation, % at 7.5 µM (by protocol); hit rate 0.32% among 300,000; AID 1910;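 active = mean activation of at least 10% of the iron chelator positive control signal, with at least half of replicates also reaching 10%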
Calb FLC: C. albicans growth modulation with fluconazole | C. albicans CaCi-2 (fluconazole-resistant clinical isolate) + fluconazole, Alamar Blue growth, 48 h | growth inhibition, % (test concentration not listed) | hit rate 0.57% among 300,000 | AID 1979;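 active = growth inhibition above about 58% in most replicates, limit read from the data, passing the limit was not always enough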;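 note: all wells also contain fluconazole at 8 µg/ml as a sub-toxic cotreatment; 0% = median of DMSO wells and 100% = median of geldanamycin control wells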
TNF death inh: inhibitors of TNF-alpha induced necroptosis in Jurkat FADD-/- cells. Jurkat FADD-/- TNF necroptosis rescue, ATP luminescence, 24 h; 0 = TNF only, 100 = no-TNF cells. activation (protection from cell death), % at 10 µM. hit rate 0.068% among 220,000. AID 463075;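 active = activation, meaning protection from cell death, of at least 50% relative to plate controls; inactive = activation below 50%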;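 note: necroptosis triggered by 40 ng/mL TNF-alpha added together with compound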
zVAD necrop conf: confirmed blocker of zVAD induced death in L929 cells | L929 zVAD-induced necroptosis rescue, ATP luminescence, 24 h | activation (protection from necroptosis), % at 10 µM | shares compounds with L929 necroptosis | AID 463117 | hit rate 16% among 760;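 active = mean protection from necroptosis of at least 50% over duplicate tests; inactive = mean protection below 50%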;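 note: 0% = cells with zVAD alone and 100% = vehicle cells without zVAD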
* = called active by the depositor; nt = no result given.

SMILES | L929 necroptosis | HIF act | Calb FLC | TNF death inh | others
COC/C=C1\CN2C3C[C@@H]1[C@H]1COC4=Nc5cc(OC)c(OC)c(OC)c5[C@@]43C[C@@H]12 | nt | 0 | 3 | nt
O=C([O-])c1ccc(-[n+]2c(-c3ccccc3)cc(-c3ccccc3)cc2-c2ccccc2)cc1 | nt | 0 | -22 | nt
COc1ccc(-[n+]2c(-c3ccccc3)cc(-c3ccccc3)cc2-c2ccccc2)cc1 | nt | -1 | 108* | nt
COc1ccc(-n2c(/C=C/c3ccc(O)cc3)nc3ccccc3c2=O)cc1 | nt | 0 | 10 | nt
O=C(Nc1ccc(Cl)cc1)Nc1nccs1 | 86* | 2 | 57 | -4 | zVAD necrop conf=7
O=C(/C=C/c1ccc2c(c1)OCO2)c1c(O)n(CCc2ccccc2)c(=O)[nH]c1=O | 0 | 1 | -5 | -5
O=C(/C=C/c1ccccc1)c1c(O)n(CCc2ccccc2)c(=O)[nH]c1=O | 83* | 0 | 4 | -1 | zVAD necrop conf=1
O=c1[nH]c(=S)n(-c2ccccc2F)c(O)c1C=NCCN1CCNCC1 | nt | 2 | 4 | nt
N=C1c2ccccc2CN1NC(=O)c1ccc(Br)cc1 | 0 | -15 | -46 | 1
CC1(C)C(=O)C=C[C@]2(C)[C@H]3CC[C@@]4(C)[C@H](c5ccoc5)OC(=O)[C@H]5O[C@]54[C@]3(C)[C@H](O)C[C@@H]12 | -1 | 0 | -10 | -1
Cn1c(O)c(C=NCCN2CCNCC2)c(=O)[nH]c1=O | 0 | 0 | 7 | 2
CCn1nc(/C=C/c2ccccc2)nc2c(=O)n(C)c(=O)nc1-2 | 63 | -3 | 101* | -6
O=[N+]([O-])c1cc(S(=O)(=O)c2ccc(O)c([N+](=O)[O-])c2)ccc1O | 0 | 36* | 4 | 1
CC(C)=CCSc1nnc([C@@H](N)Cc2c[nH]c3ccccc23)o1 | 0 | 18* | 35 | 1
Clc1ccccc1C1=NCc2nncn2-c2sc(Br)cc21 | nt | 0 | -12 | nt
COc1ccccc1N1CCN(C2CCCN(C(=O)COc3ccccc3Cl)C2)CC1 (configuration not stated) | nt | 0 | 1 | nt
O=C(c1cc2c(s1)-c1ccccc1OC2)N1CCC2(CC1)OCCO2 | 1 | 5 | 100* | -7
CC(=O)OC[C@]12CCC(C)=C[C@H]1O[C@@H]1[C@H](O)[C@@H](OC(C)=O)[C@@]2(C)[C@]12CO2 | 95* | nt | nt | -24 | zVAD necrop conf=82*
OCC[N+]12CCC(CC1)C(C(O)(c1ccccc1)c1ccccc1)C2 (configuration not stated) | 0 | 0 | -5 | 2
C=C(C)CSc1nnc([C@@H](N)Cc2c[nH]c3ccccc23)o1 | 0 | 0 | 26 | -3
COc1cccc(C(=O)C2CCCN(Cc3ccc4nsnc4c3)C2)c1 (configuration not stated) | 0 | 243* | -11 | 2
Cc1ccc(NC(=O)CSc2nnc([C@@H](N)Cc3c[nH]c4ccccc34)o2)c(C)c1 | 0 | 1 | 109* | -4
COc1cccc(C(=O)C2CCCN(Cc3ccc(F)cc3)C2)c1 (configuration not stated) | nt | -1 | 5 | nt
O=C(C[N+]12CCC(CC1)C(C(O)(c1ccccc1)c1ccccc1)C2)c1ccc(Br)cc1 (configuration not stated) | 0 | 0 | 95* | 1
CCc1ccccc1NC(=O)CSc1nnc([C@@H](N)Cc2c[nH]c3ccccc23)o1 | 0 | 0 | 15 | -4
CCn1cc(C(=O)c2ccccc2)c2ccccc21 | 2 | -1 | 97* | -4
C[N+]1(CC(COCc2ccccc2)OC(=O)Cc2ccccc2)CCOCC1 (configuration not stated) | nt | -2 | -41 | 0
Oc1ccc(-[n+]2c(-c3ccccc3)cc(-c3ccccc3)cc2-c2ccccc2)cc1 | nt | 3 | 103* | nt
O=C1C2CCN(CC2)C1Cc1ccc(OCc2ccccc2)cc1 (configuration not stated) | -1 | 1 | 109* | 1
